# Assay results taken from PubChem BioAssay.
# Activity calls are given as the source filed them. Unless noted, how the calls were made is not given here.
# How the values were obtained:
# [1] = HepG2 liver cancer cell viability effects, profiling panel, resazurin fluorescence, 24 h, PK04 Diversity Set (AID 1172); details: higher = more signal
# [2] = basal S. cerevisiae growth modulation, no modifier, primary screen, OD600, strain BY4716, 24 h, basal condition (AID 1173); details: OD600, 24 h, higher = more signal, called active from +8 up or from −8 down
# [3] = MM1S myeloma cell viability, profiling panel, resazurin fluorescence, basal, 24 h, PK04 Diversity Set (AID 1174); details: higher = more signal, called active from +8 up or from −8 down;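 further: MM1S multiple myeloma cell line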
# [4] = molecular target: Dihydroorotate dehydrogenase (quinone), mitochondrial (Plasmodium falciparum (isolate 3D7)) (UniProt Q08210); experiment: PfDHODH enzyme inhibitors, primary screen, biochemical, C-terminal His tag, absorbance 600 nm (AID 1175); details: DCIP absorbance 600 nm, higher = more signal, called active from +8 up or from −8 down;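 further: recombinant parasite enzyme with a five histidine tag at its C terminus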
# [5] = P. aeruginosa biofilm formation inhibitors, primary screen, strain PAO1, LB-PBS medium, absorbance 600 nm (AID 1176); details: P. aeruginosa PAO1 growth/biofilm, A600, 12 h; higher = more signal
# [6] = S. cerevisiae RM11-1a growth modifiers, primary screen, strain RM11-1a, OD600, basal, 24 h (AID 1177); details: OD600, 24 h, higher = more signal, called active from +8 up or from −8 down;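 further: cultures grown under basal conditions with no added stressor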
# [7] = E. coli acrAB mutant growth effects, primary screen, E. coli filamentation inducers, strain DRC39, OD650, 24 h (AID 1178); details: higher = more signal, called active from +8 up or from −8 down;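 further: growth measured as culture turbidity by optical density at 650 nm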
# [8] = E. coli acrAB mutant growth effects, primary screen, E. coli filamentation inducers, strain DRC39, OD650, 48 h (AID 1179);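 further: screen aims at cell division blockers that make cells filament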; details: E. coli DRC39 delta-acrAB growth, higher = more signal, called active from +8 up or from −8 down
# [9] = RPMI8226 myeloma cell viability, profiling panel, resazurin fluorescence, basal, 24 h, PK04 Diversity Set (AID 1180); details: higher = more signal;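 further: RPMI8826 multiple myeloma cell line at 5000 cells per well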
# [10] = molecular target: E3 ubiquitin-protein ligase XIAP (Homo sapiens) (UniProt P98170); experiment: XIAP binders, primary screen, biophysical, small-molecule microarray, fluorescence 635 nm (AID 1181); details: small-molecule microarray binding, higher = more signal;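 further: score merges 667 nm emission and signal to noise over triplicate slides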
# [11] = tested on: XIP peptide (Xip251-270) binding; experiment: small-molecule binders of XIP peptide, primary screen, biochemical, small-molecule microarray, fluorescence 635/667 nm, 0.1 µg/mL protein (AID 1182); details: fluorescent protein binding, 635 nm, higher = more signal, called active from +8 up or from −8 down
# XIP peptide (Xip251-270) = experiment: small-molecule binders of XIP peptide, primary screen, biochemical, small-molecule microarray, fluorescence 635/667 nm, 0.5 µg/mL protein (AID 1183); details: small-molecule microarray binding, fluorescence 635 nm; higher = more signal
# [12] = Plasmodium falciparum growth inhibition, primary screen, strain 3D7, DAPI fluorescence, 100 nL (AID 1184);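 further: parasites grown inside human red blood cells in medium with human serum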; details: P. falciparum 3D7 growth, 3 d, higher = more signal
# [13] = molecular target: Homeobox protein Hox-A13 (Mus musculus) (UniProt Q62424); experiment: inhibitors of HoxA13-DNA binding, primary screen, biochemical, fluorescence polarization, labeled oligonucleotide (AID 1185); details: 15 min, higher = more signal, called active from +8 up or from −8 down
# [14] = inhibitors of hydroxyurea-induced Chk1 phosphorylation, primary screen, imaging, HeLa, phospho-Chk1 antibody, percent positive cells (AID 1186); details: hydroxyurea-induced phospho-Chk1 immunofluorescence imaging, higher = more signal
# [15] = inhibitors of hydroxyurea-induced Chk1 phosphorylation, primary screen, imaging, HeLa, phospho-Chk1 nuclear intensity (AID 1187); details: hydroxyurea-induced phospho-Chk1 immunofluorescence imaging, higher = more signal
# Sequence of Homeobox protein Hox-A13 (Mus musculus) (Q62424 whole entry, looked up): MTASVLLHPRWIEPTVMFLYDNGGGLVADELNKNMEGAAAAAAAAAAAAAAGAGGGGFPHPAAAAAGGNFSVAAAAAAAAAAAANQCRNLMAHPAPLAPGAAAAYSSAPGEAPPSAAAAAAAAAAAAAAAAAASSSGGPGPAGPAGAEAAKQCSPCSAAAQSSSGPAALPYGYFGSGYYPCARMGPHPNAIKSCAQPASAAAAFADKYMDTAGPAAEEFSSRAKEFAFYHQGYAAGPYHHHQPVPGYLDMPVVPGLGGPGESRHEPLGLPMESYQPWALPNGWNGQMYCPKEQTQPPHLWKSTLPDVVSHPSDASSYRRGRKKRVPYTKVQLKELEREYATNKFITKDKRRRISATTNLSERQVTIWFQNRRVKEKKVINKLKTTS
# Sequence of E3 ubiquitin-protein ligase XIAP (Homo sapiens) (P98170 whole entry, looked up): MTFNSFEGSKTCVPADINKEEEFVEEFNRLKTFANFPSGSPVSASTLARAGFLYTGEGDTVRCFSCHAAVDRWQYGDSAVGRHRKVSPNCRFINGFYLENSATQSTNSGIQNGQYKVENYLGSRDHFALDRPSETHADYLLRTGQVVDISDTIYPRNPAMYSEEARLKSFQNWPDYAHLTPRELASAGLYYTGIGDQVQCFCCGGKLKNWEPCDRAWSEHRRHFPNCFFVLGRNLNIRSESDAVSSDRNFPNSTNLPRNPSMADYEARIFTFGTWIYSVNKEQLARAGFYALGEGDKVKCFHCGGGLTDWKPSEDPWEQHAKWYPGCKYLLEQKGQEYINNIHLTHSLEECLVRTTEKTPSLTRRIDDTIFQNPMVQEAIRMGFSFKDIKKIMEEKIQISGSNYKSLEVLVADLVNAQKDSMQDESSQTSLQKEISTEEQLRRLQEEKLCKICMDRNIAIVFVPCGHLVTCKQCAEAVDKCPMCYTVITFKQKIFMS
# Sequence of Dihydroorotate dehydrogenase (quinone), mitochondrial (Plasmodium falciparum (isolate 3D7)) (Q08210 whole entry, looked up): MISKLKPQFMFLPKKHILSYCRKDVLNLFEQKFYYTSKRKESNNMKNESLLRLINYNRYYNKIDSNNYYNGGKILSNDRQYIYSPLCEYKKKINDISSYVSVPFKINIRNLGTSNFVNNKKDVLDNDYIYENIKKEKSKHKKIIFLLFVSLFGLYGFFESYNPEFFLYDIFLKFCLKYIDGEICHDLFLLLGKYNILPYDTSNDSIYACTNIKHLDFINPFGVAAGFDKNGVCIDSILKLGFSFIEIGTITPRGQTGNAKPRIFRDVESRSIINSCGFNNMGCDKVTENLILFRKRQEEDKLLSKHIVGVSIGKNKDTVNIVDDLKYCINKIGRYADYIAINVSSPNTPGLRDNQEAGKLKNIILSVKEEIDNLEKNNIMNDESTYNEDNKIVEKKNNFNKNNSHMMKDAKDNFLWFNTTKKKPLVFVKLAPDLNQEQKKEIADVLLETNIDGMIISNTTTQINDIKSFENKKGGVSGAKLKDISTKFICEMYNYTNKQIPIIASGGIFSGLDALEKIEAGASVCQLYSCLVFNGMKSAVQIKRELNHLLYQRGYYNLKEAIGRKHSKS
SMILES,z-score [1],z-score [2],z-score [3],composite z-score [4],z-score [5],z-score [6],z-score [7],z-score [8],z-score [9],composite z-score [10],composite z-score [11],composite z-score (XIP peptide (Xip251-270)),z-score [12],z-score [13],z-score [14],z-score [15]
CCOC(=O)C1=CC[C@@H](c2ccccc2F)N(S(=O)(=O)c2ccc(C)cc2)[C@H]1c1ccccc1,0.325,0.837 (inactive),-0.0773 (inactive),-0.496 (inactive),0.698 (inactive),0.262 (inactive),-0.308 (inactive),-0.35 (inactive),-0.781,-0.195,-0.0895 (inactive),0.563,-2.02,1.41 (inactive),0.0286 (inactive),-0.82 (inactive)
COc1ccc(CCNC(=O)[C@@]2(c3ccc([N+](=O)[O-])cc3)CC(=O)N(C3CCCCC3)[C@@H]2c2ccc(CO)cc2)cc1,0.159,-0.0229 (inactive),-0.881 (inactive),0.395 (inactive),-0.342 (inactive),1.14 (inactive),0.914 (inactive),0.686 (inactive),0.556,-0.0333,1.48 (inactive),0.662,-0.171,-4.2 (inactive),-0.192 (inactive),0.0527 (inactive)
O=C1NC(=O)C2C1C=CC(C(O)c1ccco1)N2Nc1ccc(Cl)cc1Cl (centres undefined),-2.04,-17 (active),-1.41 (inactive),0.893 (inactive),0.711 (inactive),-5.34 (inactive),-0.725 (inactive),-1.86 (inactive),-1.28,0.257,-0.101 (inactive),0.634,-0.461,-5.4 (inactive),0.54 (inactive),0.408 (inactive)
CCOC(=O)C[C@H]1[C@H](OC(=O)c2cc3ccccc3oc2=O)[C@@H](NC(=O)c2ccc3ccccc3n2)c2cc(OCCCO)ccc2N1C(=O)Cc1ccc(OC)cc1,1.16,-0.105 (inactive),-0.76 (inactive),-0.543 (inactive),-1 (inactive),0.796 (inactive),0.662 (inactive),0.0535 (inactive),-0.284,-0.173,-0.816 (inactive),0.71,-1.42,-3.15 (inactive),0.458 (inactive),-0.301 (inactive)
CC(C)[Si](C#CCCCC#N)(O[C@H](c1ccccc1)c1cn(Cc2ccccc2)nn1)C(C)C,-0.538,-6.51 (inactive),0.118 (inactive),-0.0054 (inactive),0.584 (inactive),-0.431 (inactive),-0.25 (inactive),0.0331 (inactive),0.424,-0.0025,0.206 (inactive),0.391,0.559,-1.61 (inactive),-0.727 (inactive),-0.29 (inactive)
C#CCN(Cc1ccccc1Br)[C@H](/C=C/c1ccccc1)[C@@H](O)Cc1ccccc1,1.71,0.31 (inactive),-0.309 (inactive),0.342 (inactive),-0.0825 (inactive),1.05 (inactive),1.84 (inactive),1.24 (inactive),-0.971,-0.0559,-0.368 (inactive),-0.115,-0.717,-0.384 (inactive),-0.162 (inactive),0.103 (inactive)
COc1ccc([Si](C)(C)[C@@H]2[C@@H](CCO)O[C@]3(C(=O)N(Cc4ccccc4)c4ccc(NC(=O)[C@H](C)O)cc43)[C@H]2C)cc1,-4.57,2.31 (inactive),-6.39 (inactive),-0.347 (inactive),1.45 (inactive),5.11 (inactive),0.912 (inactive),0.477 (inactive),-6.12,0.157,0.816 (inactive),0.606,-2.83,-6.12 (inactive),-0.178 (inactive),-0.305 (inactive)
N[C@@H](Cc1ccccc1)C(=O)NCc1cn(Cc2ccccc2)nn1,0.68,-1.38 (inactive),0.323 (inactive),-0.777 (inactive),-0.452 (inactive),-0.0114 (inactive),1.35 (inactive),0.614 (inactive),0.449,-0.227,-0.221 (inactive),-0.984,-0.581,-0.368 (inactive),-0.167 (inactive),0.0852 (inactive)
[N-]=[N+]=Nc1ccccc1C[C@]1(C(=O)N2CCOCC2)COC(c2ccc(OCCCO)cc2)=N1,1.27,-3.78 (inactive),0.632 (inactive),0.265 (inactive),-0.537 (inactive),-0.85 (inactive),1.08 (inactive),0.906 (inactive),1.02,0.138,0.373 (inactive),0.666,-2.03,-6.82 (inactive),-0.488 (inactive),-0.338 (inactive)
CCCC#C[Si](O[C@H](CC)c1cn([C@H](C)c2ccccc2)nn1)(C(C)C)C(C)C,0.186,-12.9 (active),-0.098 (inactive),0.738 (inactive),-0.677 (inactive),0.75 (inactive),1.4 (inactive),1.06 (inactive),1.29,0.274,0.062 (inactive),0.78,-0.285,-0.652 (inactive),-0.673 (inactive),-0.399 (inactive)
COC(=O)C(CC#Cc1ccc2c(c1)[C@]1(C(=O)N2)[C@H](c2ccc(O)cc2)N2[C@H](c3ccccc3)[C@H](c3ccccc3)OC(=O)[C@H]2[C@@H]1C(=O)NC[C@H](O)c1ccccc1)C(=O)OC,-0.0495,0.677 (inactive),-0.275 (inactive),-3.93 (inactive),0.87 (inactive),0.379 (inactive),0.062 (inactive),-0.138 (inactive),-1.37,-0.0013,0.646 (inactive),0.42,0.452,-3 (inactive),-0.0427 (inactive),-0.171 (inactive)
COc1ccc(CCNC(=O)[C@@]2(Sc3ccc(C)cc3)CC(=O)N(Cc3ccccc3C(F)(F)F)[C@@H]2c2ccc(CO)cc2I)cc1,0.267,-5.78 (inactive),-2.05 (inactive),-1.6 (inactive),-0.171 (inactive),-1.77 (inactive),0.0424 (inactive),0.189 (inactive),-1.72,0.1,0.232 (inactive),0.853,-0.77,-2.7 (inactive),0.17 (inactive),0.68 (inactive)
COc1ccc([C@H]2OC[C@@H]3C[C@H](Cc4ccccc4)C(=O)N32)cc1,-0.195,-3.69 (inactive),0.229 (inactive),-0.0327 (inactive),-0.145 (inactive),0.248 (inactive),-0.278 (inactive),-0.818 (inactive),-0.627,-0.152,-0.299 (inactive),0.0713,0.877,-0.716 (inactive),0.311 (inactive),0.0211 (inactive)
CCCCC(CC)C(O)C1C=CC2C(=O)N(c3ccccc3)C(=O)C2N1Nc1ccccc1F (centres undefined),0.518,0.814 (inactive),0.888 (inactive),0.301 (inactive),0.657 (inactive),0.732 (inactive),0.207 (inactive),0.644 (inactive),0.767,0.0727,0.634 (inactive),0.0509,-0.579,-2.25 (inactive),0.322 (inactive),0.195 (inactive)
CCCCC[C@H]1OC[C@@]23C=C(Br)[C@@H](CC12)[C@@]1(CO1)C3=O (some centres undefined),0.213,-8.43 (active),-0.586 (inactive),-0.23 (inactive),0.248 (inactive),-0.984 (inactive),-0.662 (inactive),-0.666 (inactive),-0.0702,0.144,-0.311 (inactive),-0.332,1.66,-2.47 (inactive),-0.556 (inactive),-0.245 (inactive)
CC(C)[Si]1(C(C)C)OCc2cc(C3CC3)nc(-c3ccc(Oc4ccccc4)cc3)c21,0.467,1.64 (inactive),1.03 (inactive),0.483 (inactive),0.173 (inactive),2.12 (inactive),0.362 (inactive),0.0518 (inactive),-0.497,-0.299,-0.495 (inactive),-0.603,-1.39,-2.85 (inactive),-0.48 (inactive),-0.358 (inactive)
COCCOC(=O)N1C(=O)[C@@]2(c3ccccc31)[C@H](C(=O)NC[C@H](O)c1ccccc1)[C@H]1C(=O)O[C@H](c3ccccc3)[C@H](c3ccccc3)N1[C@@H]2c1ccc(O)cc1,0.248,0.64 (inactive),-0.65 (inactive),-0.0106 (inactive),0.269 (inactive),1.64 (inactive),-0.236 (inactive),-0.803 (inactive),-0.773,-0.103,0.26 (inactive),0.819,-1.02,-3.48 (inactive),0.326 (inactive),0.653 (inactive)
CCOC(=O)C[C@H]1[C@H](OC(=O)c2cc3ccccc3oc2=O)[C@@H](NC(=O)CC(C)C)c2cc(OCCCO)ccc2N1C(=O)c1ccc2ccccc2n1,-0.792,0.738 (inactive),-0.043 (inactive),0.544 (inactive),0.555 (inactive),1.44 (inactive),-0.463 (inactive),-0.416 (inactive),-0.493,-0.102,2.46 (inactive),0.46,-0.533,-4.43 (inactive),-0.121 (inactive),-0.507 (inactive)
C#Cc1cc2ccccc2oc1=O,0.236,-5.07 (inactive),-1.05 (inactive),-0.748 (inactive),-0.0322 (inactive),-0.874 (inactive),-1.46 (inactive),-1.25 (inactive),-1.14,-0.172,0.151 (inactive),0.35,-0.744,-1.51 (inactive),0.318 (inactive),-0.6 (inactive)
